Our source for the Inhibition values is ChEMBL document CHEMBL4513135, “CO-ADD screening of IQOG CSIS (Spain) compounds”.

By Inhibition is commonly meant the drop in the measured response relative to a control, in per cent.

The subject of one assay is Staphylococcus aureus. Particulars: Concentration 32 ug.mL-1, ASSAY_TEST Inhibition of Bacterial Growth, detection method Absorption (OD600), MEDIA CAMHB, plate type 384well, NBS, CORNING #3640, time 18 hr.
Another assay has as its system Escherichia coli. Particulars: Concentration 32 ug.mL-1, ASSAY_TEST Inhibition of Bacterial Growth, detection method Absorption (OD600), MEDIA CAMHB, plate type 384well, NBS, CORNING #3640, time 18 hr.

“And” between values parts separate entries of the source, which are not always exact repeats. Identical values can stand only once. Potency and affinity values are given separately.

As to `O=C(Cc1cccc2ccccc12)N/N=C/c1c[nH]c2ccccc12`, the Inhibition is 12.36% in the assay on Staphylococcus aureus and 15.45% in the assay with Escherichia coli.
On to `CC1CC(=O)Nc2c1c(Cl)nc1nc3c(c(N)c21)CCCC3` (stereo unspecified), for which the values for the Inhibition in the assay on Staphylococcus aureus and in the assay on Escherichia coli were 34.68% and -17.09%, respectively.
In the same order, the values of `N#CC1=C(N)NC(=O)CC1c1ccccc1` (stereo unspecified) are 34.44% and 4.14%.
With `C#CCN(C)Cc1cc2cc(OCCCC3CCN(C(=O)OC(C)(C)C)CC3)ccc2n1C`, the figures for the Inhibition in the assay on Staphylococcus aureus and in the assay with Escherichia coli were 10.44% and 14.28%, respectively.
In the same order, the values of `C#CC[n+]1ccccc1N.[Br-]` are 6.4% and 12.69%.
In the same order, the values of `NC(=O)c1cc2cc(OCc3ccccc3)ccc2[nH]1` are 21.34% and -8.75%.
In the same order, the values of `COc1ccc2c(c1)cc(C(=O)O)n2C` are 20.8% and -7.03%.
Take `COC1=C(C#N)CCC(=O)N1`: the Inhibition with Staphylococcus aureus is given as 33.45%; in the assay with Escherichia coli it was -6.96%.
In the case of `CN1C/C(=C\Cl)n2c1c(C#N)c(-c1ccccc1)c(C#N)c2=O`, the Inhibition is 14.24% in the assay with Staphylococcus aureus and -33.76% in the assay on Escherichia coli.
Consider `N#CC1(Br)C(=NBr)Oc2ccc3ccccc3c2C1c1ccccc1[N+](=O)[O-]` (stereo unspecified), for which the Inhibition was 23.03% with Staphylococcus aureus and -25.63% with Escherichia coli.
For `O=C(Cc1c[nH]c2ccccc12)NNCc1ccccc1`, in that order: -6.19% and -10.21%.
In the same order, the values of `CCOc1nc(N)c(C#N)c(-c2ccccc2)c1C#N` are 44.16% and -9.76%.
For the compound `Cl.NC1(C(=O)O)CC1c1cccc(Cl)c1` (stereo unspecified), the Inhibition in the assay with Staphylococcus aureus stood at 12.59%; in the assay with Escherichia coli, 12.02%.
In the same order, the values of `C#CCN(C)c1nc(NC2CCN(Cc3ccccc3)CC2)c(C#N)c(-c2ccccc2)c1C#N` are 0.44% and -3.84%.
Consider `CC(=O)Nc1nn(C)c2nc3nc4c(c(N)c3cc12)CCCC4`, for which the Inhibition with Staphylococcus aureus (32 ug/mL) is 26.15% and 21.32%; in the assay on Escherichia coli (32 ug/mL) it was -7.37% and -4.67%.
For the compound `C#CCNc1ncccn1`, the Inhibition was 40.44% in the assay with Staphylococcus aureus and -0.02% in the assay with Escherichia coli.
Consider `O=C1NC(=S)N/C1=C\c1c[nH]c2ccccc12`, for which the Inhibition with Staphylococcus aureus worked out at 7.26%; in the assay with Escherichia coli, 6.43%.
In the same order, the values of `COc1cc(C2CC2(N)C(=O)O)ccc1O` (stereo unspecified) are 4.38% and -1.72%.
For `CSC1=NC2(CC2c2ccccc2)C(=O)N1` (stereo unspecified), in that order: 10.34% and 2.43%.
For `COc1ccc(C2C(C#N)=C(N)Oc3c2ccc2ccccc32)c(OC)c1` (stereo unspecified), in that order: 5.1% and 0.79%.
Turning to `O=C1SC(SCc2ccccc2)=NC1=Cc1cccc(OCc2ccccc2)c1`, the Inhibition is on record as -1.09% with Staphylococcus aureus and 7.89% in the assay on Escherichia coli.
For `N#Cc1cc(C#N)c(Cl)nc1Cl`, in that order: 15.28% and -15.75%.
In the same order, the values of `Cl.Nc1c2c(nc3c1C(c1ccccc1)c1c(ccc4ccccc14)O3)CCCC2` (stereo unspecified) are 8.92% and 12.69%.
In the same order, the values of `COc1ccc(-c2cc(-c3cc4ccccc4nc3Cl)cc(=O)[nH]2)cc1` are 22.93% and -12.6%.
Regarding `O=C1SC(SCc2ccccc2)=NC1=Cc1ccc2c(c1)OCO2`, the Inhibition was 0.74% in the assay on Staphylococcus aureus and 10.84% in the assay with Escherichia coli.
As for `CCOC(N)=CC#N`, the Inhibition in the assay with Staphylococcus aureus was -2.54%; with Escherichia coli it was 11.63%.
For `O=Cc1cc2ccccc2nc1Cl`, in that order: 19.39% and 16.87%.
Consider `CCOC(=O)C1=C(C)Nc2nc3c(c(N)c2C1c1cccc(OC)c1)CCCC3` (stereo unspecified), for which the Inhibition is on record as 17.18% in the assay with Staphylococcus aureus and -19.26% in the assay on Escherichia coli.
For `CNCc1cc2cc(OC)ccc2n1C.Cl`, the Inhibition is reported as 10.42% with Staphylococcus aureus and -0.77% in the assay with Escherichia coli.
Take `O=C1SC(SCc2ccccc2)=NC1=Cc1ccccc1`: the Inhibition with Staphylococcus aureus came out at 6.82%; in the assay with Escherichia coli, 1.82%.
In the same order, the values of `CC1=C(CO)C(c2ccc(C#N)cc2)C(C#N)=C(N)O1` (stereo unspecified) are 9.52% and 17.18%.
For `COc1ccc2cc(C3C(C(C)=O)=C(C)Oc4nc5c(c(N)c43)CCC5)c(Cl)nc2c1` (stereo unspecified), in that order: 7.35% and 4.4%.
In the case of `CCOC(=O)C1=C(C)Oc2nc3c(c(N)c2C1c1nccn1C)CCC3` (stereo unspecified), the Inhibition with Staphylococcus aureus is listed as 6.58%; in the assay with Escherichia coli it was -22.18%.
